Experimental data taken from PubChem BioAssay (NCATS).
Inconclusive results are not listed. Unmarked numbers belong to inactive results. Activity calls are given as the source filed them. The call rests on the fitted dose curve; in most records, active means well fitted cell-killing curve with a large enough effect; inconclusive means small, poorly fitted or top-dose-only effect; inactive means flat fitted curve, though single readings scatter.

assay: qHTS of pediatric cancer cell lines to identify multiple opportunities for drug repurposing: Primary screen for RD cells (AID 1347104); conditions: RD rhabdomyosarcoma viability, CellTiter-Glo luminescence, 48 h; series mostly up to 46 µM; activity change, negative = cytotoxic: at the top concentration; further: nearly all actives have a fitted effect of over 55% in size;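 on activity change, negative = cytotoxic: plate controls were DMSO for no effect and bortezomib for full effect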
Summary of the method: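 CRCs from 8- or 11-point titrations (lowest final 0.59 nM NPC, 0.78 nM MIPE). Cell viability: CellTiter-Glo after 48 h incubation, 15 min room-temperature development, luminescence imaging.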
Potency means the concentration at half of the fitted maximal effect.

First: O=C1CC2(CCCC2)CC(=O)N1
Second: O=C1CC(c2ccc(Cl)cc2)CC(=O)N1
The “activity change, negative = cytotoxic” value of the first is higher: 15.3% for the first, 13.8% for the second.

Going from CCN1CCCC1CN (stereo not given) to CCOC(=O)CN1CCCC1=O, the “activity change, negative = cytotoxic” value rises from -0.0068% to 8.78%.

First: CC(C)=CCC/C(C)=C/CC/C(C)=C/CCC(=O)OC/C=C(\C)CCC=C(C)C
Second: CC(=O)OCC[N+](C)(C)C
The “activity change, negative = cytotoxic” value of the first is lower: 3.71% for the first, 4.21% for the second.

First: O=C(CCCl)NCCc1ccccc1
Second: CCOC(=O)C(=O)CCc1ccccc1
The “activity change, negative = cytotoxic” value of the first is lower: 2.33% for the first, 11.4% for the second.

Going from CO[C@@]1(NC(=O)CSC[C@@H](N)C(=O)O)C(=O)N2C(C(=O)O)=C(CSc3nnnn3C)CS[C@@H]21 to Cn1c(=O)c2c(ncn2CC(=O)O)n(C)c1=O, the “activity change, negative = cytotoxic” value rises from -2.47% to 17.4%.

Compared with CC(=O)O[C@@H]1CC2C3CCc4cc(OC(=O)c5ccccc5)ccc4C3CCC2(C)[C@H]1OC(C)=O (stereo not given in full), C[C@@H]1C[C@H]2[C@@H]3CCC4=CC(=O)C=C[C@]4(C)[C@@]3(F)[C@@H](O)C[C@]2(C)[C@@]1(O)C(=O)COC(=O)c1ccncc1 is lower in “activity change, negative = cytotoxic” value: 0.347% for the first, -2.19% for the second.

Compared with Oc1ccccc1, OCc1cccnc1 is lower in “activity change, negative = cytotoxic” value: 19.9% for the first, 7.17% for the second.

First: O=C(O)Cc1ccc(OCCNC[C@H](O)c2ccccc2)cc1
Second: O=C(O)CCCC[P+](c1ccccc1)(c1ccccc1)c1ccccc1
The “activity change, negative = cytotoxic” value of the first is lower: -22.2% for the first, 3.25% for the second.

First: Nc1ncnc2c1ncn2Cc1c(F)cccc1Cl
Second: Nc1nc2ccccc2n1Cc1ccc(F)cc1
The “activity change, negative = cytotoxic” value of the first is higher: 9.97% for the first, 0.319% for the second.

First: NC(=O)COCCN1CCN(C(c2ccccc2)c2ccc(Cl)cc2)CC1 (stereo not given)
Second: COc1ccccc1N1CCN(CC(O)COc2cc(OC)c(OC)c(OC)c2)CC1 (stereo not given)
The “activity change, negative = cytotoxic” value of the first is lower: 5.49% for the first, 10.7% for the second.

First: O=C(Nc1ccc(S(=O)(=O)N2CCOCC2)cc1)c1cc(Cl)ccc1NS(=O)(=O)c1ccc(Cl)s1
Second: NS(=O)(=O)c1cc(C(=O)NN2C[C@H]3[C@H]4CCC(C4)[C@H]3C2)ccc1Cl
The “activity change, negative = cytotoxic” value of the first is lower: -17.5% for the first, 4.58% for the second.

First: C[C@@H]1CCC[C@H](C)N1CCCC(O)(c1ccccc1)c1ccccn1 (stereo not given in full)
Second: CC(C)(C)c1ccc(C(=O)CCCCl)cc1
The “activity change, negative = cytotoxic” value of the first is lower: -4.95% for the first, 10.2% for the second.

Going from Cc1cc(O)c2c(O)c3c(O)cccc3cc2c1 to COC(=O)c1cc(S(N)(=O)=O)ccc1OC, the “activity change, negative = cytotoxic” value falls from 4.34% to 3.31%.

Compared with CN(C)CCN1CCN(c2cccc(Cl)c2)C1=O, COC(=O)c1cc(Cl)ccc1OC is lower in “activity change, negative = cytotoxic” value: 5.18% for the first, 4.99% for the second.

Going from CC(=O)O[C@H]1CC[C@@]2(C)C(=CC[C@@H]3[C@@H]2CC[C@]2(C)C(C(C)=O)=CC[C@@H]32)C1 to CCCCCC1Nc2cc(C(F)(F)F)c(S(N)(=O)=O)cc2S(=O)(=O)N1 (stereo not given), the “activity change, negative = cytotoxic” value falls from 16.6% to 8.3%.

Compared with O=C(O)c1ccccc1Nc1cc(Cl)ccc1C(=O)O, CC(NN)c1ccccc1 (stereo not given) is higher in “activity change, negative = cytotoxic” value: -25.6% [at 16.1 µM] for the first, -2.46% [at 16.1 µM] for the second.

For O=C(Nc1ccc(Cl)cc1)Nc1ccc(Cl)c(C(F)(F)F)c1, the Potency was 11.9 µM (active).
In the case of CCCCCCCCCCCCCC[N+](C)(C)C, the Potency is reported as 11.9 µM (active).

CC1CN(c2cc3c(cc2F)c(=O)c(C(=O)O)cn3-c2ccc(F)cc2F)CCN1 (stereo not given) gave an activity change, negative = cytotoxic of -4.55% [at 4.84 µM].
